Measured potencies and affinities stand elsewhere. The source made the active and inactive calls.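 The calls were made as follows: active = fitted concentration giving half the maximal Nile Red retention below 100 µM; inactive = the rest.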

The experiment deals with Multidrug resistance protein CDR1 (Candida albicans) (UniProt P43071). In words: CaCdr1 efflux pump inhibitor potency, dose response, singleplex, Cherry Pick2 set (AID 623996). As to conditions: S. cerevisiae AD/CaCDR1, Nile Red efflux inhibition, flow cytometry; series mostly up to 100 µM; efflux inhibition response: at the top concentration. A general note: In flow cytometry, cells or beads pass a laser one at a time.
Chain of Multidrug resistance protein CDR1 (Candida albicans) (P43071 whole entry, looked up): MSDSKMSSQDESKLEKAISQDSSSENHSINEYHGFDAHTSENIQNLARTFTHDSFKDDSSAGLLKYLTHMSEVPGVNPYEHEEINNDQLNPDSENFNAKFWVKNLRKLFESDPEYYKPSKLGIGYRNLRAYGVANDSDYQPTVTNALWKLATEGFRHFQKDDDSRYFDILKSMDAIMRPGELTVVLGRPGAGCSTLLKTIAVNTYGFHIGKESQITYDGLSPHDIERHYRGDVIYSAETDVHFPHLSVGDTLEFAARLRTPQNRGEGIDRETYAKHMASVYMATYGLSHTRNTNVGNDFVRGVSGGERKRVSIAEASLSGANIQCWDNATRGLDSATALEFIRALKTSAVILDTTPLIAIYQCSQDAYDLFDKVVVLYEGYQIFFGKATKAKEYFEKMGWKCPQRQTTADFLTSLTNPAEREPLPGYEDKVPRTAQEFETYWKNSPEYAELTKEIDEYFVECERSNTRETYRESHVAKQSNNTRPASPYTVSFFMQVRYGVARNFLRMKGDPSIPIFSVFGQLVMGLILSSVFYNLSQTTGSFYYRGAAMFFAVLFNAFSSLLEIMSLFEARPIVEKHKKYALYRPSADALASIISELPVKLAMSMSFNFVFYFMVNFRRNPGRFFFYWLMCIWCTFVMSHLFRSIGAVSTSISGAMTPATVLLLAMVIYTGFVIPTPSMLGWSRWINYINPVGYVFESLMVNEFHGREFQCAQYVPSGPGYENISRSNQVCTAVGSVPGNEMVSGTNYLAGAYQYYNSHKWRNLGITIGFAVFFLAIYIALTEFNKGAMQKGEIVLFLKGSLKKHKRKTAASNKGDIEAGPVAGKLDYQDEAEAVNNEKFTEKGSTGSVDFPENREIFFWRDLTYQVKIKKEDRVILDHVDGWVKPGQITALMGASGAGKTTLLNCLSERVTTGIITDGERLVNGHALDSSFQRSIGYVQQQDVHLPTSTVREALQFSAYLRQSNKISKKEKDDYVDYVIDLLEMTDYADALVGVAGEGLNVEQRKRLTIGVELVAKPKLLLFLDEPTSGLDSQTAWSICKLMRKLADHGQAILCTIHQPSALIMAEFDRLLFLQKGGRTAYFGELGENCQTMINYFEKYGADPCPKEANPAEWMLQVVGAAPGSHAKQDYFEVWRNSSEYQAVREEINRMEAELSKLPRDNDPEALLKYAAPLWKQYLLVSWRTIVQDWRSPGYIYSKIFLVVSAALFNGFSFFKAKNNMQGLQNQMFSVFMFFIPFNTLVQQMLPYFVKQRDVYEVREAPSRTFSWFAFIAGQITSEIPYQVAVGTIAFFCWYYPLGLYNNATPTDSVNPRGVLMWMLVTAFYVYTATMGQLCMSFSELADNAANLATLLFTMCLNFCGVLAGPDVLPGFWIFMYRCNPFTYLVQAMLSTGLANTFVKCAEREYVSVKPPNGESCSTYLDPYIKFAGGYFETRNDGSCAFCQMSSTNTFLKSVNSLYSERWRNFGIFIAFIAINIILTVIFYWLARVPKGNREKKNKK
With `C[C@@]12C(=O)Nc3cc(F)c(F)cc3C(=O)N1[C@H]1c3cc(Cl)ccc3OC[C@@H]1[C@@H]2c1ccccc1`, the “efflux inhibition response” value is 2.74% (inactive). Still for that read-out and setting: with `COc1cccc(-c2sc3ccc(OC)cc3c2-c2ccc(OCCN3CCOCC3)cc2)c1` the figure was 96.5% (inactive); with `CCCCN1Cc2cc(C(=O)c3cc(OC)ccc3O)cnc2NC1=O`, -3.22% (inactive).

Regarding `Cc1ccc(C)c(N2CCN(C(=O)C3CCCN(c4ncnc5c4nc4n5CCCCC4)C3)CC2)c1` (stereo not given), the “efflux inhibition response” value was 0.23% (inactive).

Take `Cc1ccc(-c2c[n+](CC(=O)N3c4ccccc4Sc4ccccc43)c3n2CCC3)cc1`: the “efflux inhibition response” value was -4.43% (inactive). For the compound `NS(=O)(=O)c1ccc(N2N=C(c3ccc(Br)cc3)CC2c2ccc(F)cc2)cc1` (stereo not given), the “efflux inhibition response” value is -3.7% (inactive). As for `O=C(Nc1ccccc1)C1=C[C@H](c2ccccc2)C[C@H](OCCCCO)O1`, the “efflux inhibition response” value was -0.52% (inactive).

`COc1ccccc1C(=O)OCCc1ccccc1`: the “efflux inhibition response” value is -0.84% (inactive). For the compound `CCC(=O)N1CCN(c2ccc(Cl)cc2NC(=O)c2ccc3c(c2)OCCO3)CC1`, the outcome was inactive.

Take `CCO[C@@H]1OC(C(=O)Nc2ccccc2)=C[C@H](c2ccc(Br)cc2)[C@H]1CCCO`: the “efflux inhibition response” value was 124% (inactive). For the compound `Cc1ccc(O)c(C(=O)c2cnc3c(c2)CN(CCC(C)C)C(=O)N3)c1`, the compound was classed as inactive.

For the compound `COc1ccc(C2CC(c3cccc(OC)c3)=NN2c2ccc(S(N)(=O)=O)cc2)cc1` (stereo not given), the “efflux inhibition response” value is 1.19% (inactive). The same measure, in the same setting: as for `COc1ccc(N2CCN(C(=O)C3CCCN(c4ncnc5c4nc4n5CCCCC4)C3)CC2)cc1` (stereo not given), the figure is -3.49% (inactive); as for `O=C(C[n+]1cc(-c2ccccc2)n2c1CCC2)N1c2ccccc2Sc2ccccc21`, -1.96% (inactive). The same measure, in the same setting: as for `NS(=O)(=O)c1ccc(N2N=C(c3ccccc3)CC2c2ccccc2)cc1` (stereo not given), the figure is -3.44% (inactive); as for `CC(C)C(=O)N1CCC2(CC1)Oc1ccc(Cl)cc1C(=O)C21CC(c2ccc(Cl)cc2)=NO1` (stereo not given), 28.3% (inactive). For the compound `COc1cccc(N2CCN(C(=O)C3CCCN(c4ncnc5c4nc4n5CCCCC4)C3)CC2)c1` (stereo not given), the “efflux inhibition response” value was -1.74% (inactive).

As to `O=C(CSc1nnc(Cc2cccs2)n1Cc1ccco1)Nc1cccc(Cl)c1`, the “efflux inhibition response” value was -3.15% (inactive). The same measure, in the same setting: with `O=C(NCCc1ccc(Cl)cc1)C1CCC(CNc2nc(=S)[nH]c3ccccc23)CC1` (stereo not given) the figure was -1.47% (inactive); with `O=C(C1CCCN(c2ncnc3c2nc2n3CCCCC2)C1)N1CCN(c2ccccc2F)CC1` (stereo not given), -3.46% (inactive); with `CCN(CC)CCC(c1ccc(N(C)C)cc1)c1c(OC)cc(OC)c2ccc(=O)oc12` (stereo not given), -1.39% (inactive). On the same count and under the same terms, as for `O=C(c1ccoc1)N1CCC2(CC1)Oc1ccc(F)cc1C(=O)C21CC(c2ccc(Cl)cc2)=NO1` (stereo not given), the figure is 98.9% (inactive).

For `O=C(C1CCC(CNc2nc(=S)[nH]c3ccccc23)CC1)N1CCN(c2ccc(F)cc2)CC1` (stereo not given), the “efflux inhibition response” value is -0.38% (inactive). Same read-out and setting: as for `NC1=NC[C@H](Cc2ccccc2)N1CCCCC1CCCCC1`, the figure is -3.02% (inactive).

`CC(C)C(=O)N1CCC2(CC1)Oc1ccc(F)cc1C(=O)C21CC(c2ccc(Cl)cc2)=NO1` (stereo not given): the “efflux inhibition response” value was 86.8% (inactive). The same measure, in the same setting: with `C[C@H](CO)N1C[C@H](C)[C@@H](CN(C)S(=O)(=O)c2ccccc2)Oc2c(NC(=O)Nc3ccccc3)cccc2C1=O` the figure was 52.5% (inactive); with `Cc1ccc(CNC(=O)C2CCC(CNc3nc(=S)[nH]c4ccccc34)CC2)cc1` (stereo not given), -0.52% (inactive); with `COc1ccc(-c2c[n+](CC(=O)N3c4ccccc4Sc4ccccc43)c3n2CCC3)cc1`, -1.3% (inactive). Same read-out and setting: as for `COc1ccc(CNC(=O)C(C#N)c2nc3ccccc3nc2N2CCCC2)cc1` (stereo not given), the figure is -3.36% (inactive); as for `COc1cc(OC)c2c(-c3ccccc3)cc(=O)oc2c1C(CCN1CCCC(C)C1)c1ccc(N(C)C)cc1` (stereo not given), -3.3% (inactive).
